Screen size: about 310,000 compounds; about 14,000 (4.5%) showed an effect of 50% or more. Effects have a minus sign here. This is one part of a sample in which strong results are shown more often than they occur.
Each compound was assayed against human ether-à-go-go-related gene (hERG) potassium channel (human, UniProt Q12809) (assay: primary screen, population patch clamp on CHO cells stably expressing hERG; higher = less effect of the substance).
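Also: peak tail current of the secondary pulse compared with the same well before compound.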

Chain of human ether-à-go-go-related gene (hERG) potassium channel (Q12809 whole entry, looked up): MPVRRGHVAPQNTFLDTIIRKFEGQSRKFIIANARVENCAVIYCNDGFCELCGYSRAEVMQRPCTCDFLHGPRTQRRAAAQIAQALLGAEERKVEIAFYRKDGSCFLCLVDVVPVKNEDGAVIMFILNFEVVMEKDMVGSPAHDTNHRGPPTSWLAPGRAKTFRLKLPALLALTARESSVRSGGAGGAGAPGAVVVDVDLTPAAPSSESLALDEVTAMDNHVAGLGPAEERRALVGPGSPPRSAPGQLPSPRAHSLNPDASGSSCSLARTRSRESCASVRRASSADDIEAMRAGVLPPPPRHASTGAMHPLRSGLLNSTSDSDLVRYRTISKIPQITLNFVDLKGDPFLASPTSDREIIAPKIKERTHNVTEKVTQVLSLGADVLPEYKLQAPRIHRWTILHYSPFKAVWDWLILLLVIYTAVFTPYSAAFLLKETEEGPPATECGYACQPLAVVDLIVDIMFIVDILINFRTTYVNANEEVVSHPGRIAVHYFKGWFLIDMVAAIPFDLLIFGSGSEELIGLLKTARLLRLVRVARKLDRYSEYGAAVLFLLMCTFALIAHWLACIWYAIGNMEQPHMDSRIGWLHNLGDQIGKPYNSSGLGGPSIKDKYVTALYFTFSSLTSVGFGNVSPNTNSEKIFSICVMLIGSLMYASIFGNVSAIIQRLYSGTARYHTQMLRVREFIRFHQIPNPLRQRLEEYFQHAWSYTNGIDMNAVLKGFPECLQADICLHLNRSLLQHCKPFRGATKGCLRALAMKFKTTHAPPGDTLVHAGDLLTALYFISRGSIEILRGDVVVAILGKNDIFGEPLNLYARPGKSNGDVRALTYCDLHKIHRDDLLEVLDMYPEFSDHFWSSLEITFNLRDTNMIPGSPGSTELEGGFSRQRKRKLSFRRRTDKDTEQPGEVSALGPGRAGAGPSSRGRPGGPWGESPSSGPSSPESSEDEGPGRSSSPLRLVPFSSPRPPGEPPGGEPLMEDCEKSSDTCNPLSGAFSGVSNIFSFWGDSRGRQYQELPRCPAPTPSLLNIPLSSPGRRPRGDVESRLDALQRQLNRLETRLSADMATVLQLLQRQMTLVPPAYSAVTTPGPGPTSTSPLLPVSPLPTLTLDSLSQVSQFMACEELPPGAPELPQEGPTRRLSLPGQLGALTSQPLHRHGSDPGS

SMILES	hERG current change (%, negative = inhibition) at 10uM [%]
Cn1c(=O)c2c(nc(CN3CCN(C(=O)c4ccco4)CC3)n2CCc2ccccc2)n(C)c1=O	-66.3
COc1ccc(OCC(=O)N(Cc2cccs2)C2CCS(=O)(=O)C2)cc1 (centres unmarked)	-6.75
Cc1ccc(C(=O)N/C(=C/c2ccc(-c3ccc(Br)cc3)o2)C(=O)NC2CCS(=O)(=O)C2)cc1 (centres unmarked)	-6.35
CC1(C(=O)N2CCN(c3ccc([N+](=O)[O-])cc3)CC2)CC1(Cl)Cl (centres unmarked)	-72.7
Cn1cncc1COC(=O)c1ccc(Cl)cc1	5.21
CCOC(=O)Cn1cnc2c(C#N)c3n(c2c1=O)CCCCC3	-9.52
CCCCN(C)C(=S)Nc1ccc2nc(N3CCN(CC)CC3)cc(C)c2c1	-78.9
O=C1Cc2ccccc2C(=O)N1Cc1cccc(Cl)c1	11.5
COc1ccc(CN2CCN(S(=O)(=O)c3ccc(NC(C)=O)cc3)CC2)cc1.O=C(O)C(=O)O	-29.4
Cc1ccc(-c2cc(C(F)(F)F)n3nc(C(=O)Nc4c(C)n(C)n(-c5ccccc5)c4=O)cc3n2)cc1	-14.3
Cc1ccc(N2C(=O)C(CN3CCCCC3)C2c2ccccc2)cc1 (centres unmarked)	-62.6
CC(C)N1CCC(N2CCN(Cc3cccnc3)CC2CCO)CC1 (centres unmarked)	20.3
CCN(CC)CCN(Cc1cc2ccc(C)cc2[nH]c1=O)C(=O)NC1CCCCC1	-73.1
CCOc1ccccc1NC(=O)CN1CCC(C(=O)c2ccc(F)cc2)CC1	-20.9
Cc1ccc(S(=O)(=O)N2CCN(c3ccc(N4CCOCC4)nn3)CC2)cc1[N+](=O)[O-]	-4.74
O=C(O)CCc1nc2cc(C(F)(F)F)ccc2n(Cc2ccccc2)c1=O	23.8
COc1ccc(CCn2c(=O)[nH]c3cc(C(=O)NCCCN4CCOCC4)ccc3c2=O)cc1OC	28.6
Cn1ncc(N)c1C(=O)Nc1cccc(C(F)(F)F)c1	1.42
Cc1ccc(S(=O)(=O)N/N=C\c2ccc(Cl)c([N+](=O)[O-])c2)cc1	18.4
CCN(CC)S(=O)(=O)c1ccc(OC)c(NC(=O)CSc2cc(C)ccc2C)c1	-13.3
CCOC(=O)CCNC(=O)N1CCCC(C(=O)c2ccc3c(c2)OCO3)C1 (centres unmarked)	2.31
Cc1ccc(C)c(SCC(=O)Nc2cccnc2Cl)c1	0.545
CCN1CCN(c2ccc(S(=O)(=O)N3CCCCC3)cc2NC(=O)/C=C/c2ccc(OC(F)F)cc2)CC1	-50.2

SMILES	hERG current change (%, negative = inhibition) at 10uM [%]
COc1ccc(C(O)c2coc3ccc(O)c(CN(C)C)c23)cc1 (centres unmarked)	-47.9
O=C(NCc1ccccn1)c1ccc(Cl)c(S(=O)(=O)N2CCCCCC2)c1	-64.5
CCSc1nnc([C@H](Cc2c[nH]c3ccccc23)NC(=O)OC(C)(C)C)o1	-21.5
COc1ccc(OCC(=O)Nc2ccncc2)cc1	-17.3
Cn1c(=O)c2c(nc(SCCN3CCCCC3)n2Cc2ccccc2)n(C)c1=O	-76
CCn1c(COc2ccccc2)nnc1SCC(=O)C(C)(C)C	-14.2
O=C(NCc1ccccn1)C1CCN(S(=O)(=O)c2cccs2)CC1	-15.8
CN(C)CC(c1ccccc1)c1ccccc1.Cl	5.32
CCOP(=O)(OCC)c1nc(-c2cccc3ccccc23)oc1NCc1ccccc1	10.2
COc1ccc(NS(=O)(=O)c2ccc(NC(=O)Cc3cccs3)cc2)cc1	12.7
CC1CCc2c(sc3nc(C4CC4)nc(N4CCN(C(=O)c5ccco5)CC4)c23)C1 (centres unmarked)	-19.2
COc1ccc(C2CC(=O)N(c3ccccc3)C3=C2C(=O)CCC3)cc1 (centres unmarked)	13.1
CCN(CC)S(=O)(=O)c1cc(C(=O)O)ccc1Cl	11
O=C(Nc1ccc(N2CCN(Cc3ccccc3)CC2)cc1)c1cccnc1	-14.4
CCN(CC(=O)Nc1c(C(=O)OC)[nH]c2ccccc12)c1ccc2c(c1)OCO2	-17.4
CN(C)C(CNC(=O)CCc1nc2cc(Cl)ccc2n(Cc2ccccc2)c1=O)c1ccccc1 (centres unmarked)	-81.1
O=C(/C=C/c1ccc(Cl)c(Cl)c1)NCCCn1ccnc1	-41.7
CCOc1ccc(NC(=O)CN(C)C(=O)c2cn3ccccc3n2)cc1OCC	-19.2
CCn1nc(C)c(CNCc2cn[nH]c2-c2cc3ccccc3o2)c1C	-19
Cc1cc(C(=O)Nc2nnc(C3CCCCC3)s2)cs1	-5.46
CCC(NC(=O)c1cc(COc2cncc(Cl)c2)on1)c1ccncc1 (centres unmarked)	8.75
CCCn1nc2cc(C(=O)NCc3ccc(C)cc3)ccc2c1OCC	-1.4
CCC1CCCCN1CC(=O)c1c(C)[nH]c2ccc(OC)cc12 (centres unmarked)	-20.6

SMILES	hERG current change (%, negative = inhibition) at 10uM [%]
Cc1cc(=O)oc2c(C)c(OC(C)C(=O)NC3CCN(Cc4ccccc4)CC3)ccc12 (centres unmarked)	-48.1
CC(=O)N1CCC2(CC1)C/C(=N\NC(=S)Nc1ccc(C)cc1)c1cc(O)ccc1O2	-70.8
CC(C)N1CCN(Cc2ccc(OC3CCCC3)cc2)CC1CCO (centres unmarked)	-10.7
c1ccc(CN2CCC(Nc3nc(-c4cccs4)nc4ccccc34)CC2)cc1	-59.9
CC(C)C(C(=O)Nc1sc2c(c1C#N)CCCCC2)N1C(=O)c2ccccc2C1=O (centres unmarked)	4.7
COc1cccc2c1Oc1ncccc1N(C(=O)CCC(=O)NCc1cccc(C)c1)C2	-23.5
COc1ccc(COc2ccc3ccc(=O)oc3c2)cc1	9.33
COc1cccc(C(=O)Cn2c(Br)nc3c2c(=O)n(C)c(=O)n3C)c1	-13.1
Cc1ncc(CN2CCCC(C(=O)c3cccc(Cl)c3)C2)s1 (centres unmarked)	-13.6
CC(=O)c1ccc(N2CCN(CC(=O)Nc3ccccc3C(=O)NC3CC3)CC2)c(F)c1	-27.9
COc1ccc(CNC(=O)CSc2n[nH]c(N)n2)cc1OC	-77.5
Cc1cc(C)cc(NC(=O)CSc2nc3[nH]ncc3c(=O)[nH]2)c1	11.8
CCOc1ccc(NC(=O)Cn2nnc(C(=O)NCc3cccs3)c2N)cc1	13.8
CCc1nc(N2CCN(C(=O)c3ccccc3)CC2)c2c3c(sc2n1)CCCC3	-12.2
COC(=O)[C@H](CCSC)NC(=O)c1cc2c(cn1)[nH]c1ccccc12	0.117
CC(=O)N1CCN(c2ccccc2NC(=O)c2cccc3c(Cl)cccc23)CC1	-19.2
O=C(CSc1nc2nccnc2c(=O)n1Cc1cccs1)Nc1ccccc1	-74.9
CC1(C)Cc2c(cnn2-c2ccc(F)cc2)C(NC(=O)CCN2CCCC2=O)C1 (centres unmarked)	5.01
COc1ccc(C2(CNS(=O)(=O)c3ccccc3)CCOCC2)cc1	-4.62
C=CCn1c(CCNC(=O)c2ccccc2F)nnc1SCC(=O)Nc1ccc(OC)cc1	3.94
O=[N+]([O-])c1ccc(N2CCN(c3cccc(Cl)c3)CC2)cn1	-63.2
CN1CCN(C(CNC(=O)C(=O)Nc2ccc3c(c2)OCCO3)c2ccc(F)cc2)CC1 (centres unmarked)	-46.2
O=S(=O)(/C=C/c1ccccc1)N1CCN(Cc2ccccc2)CC1	-25.3

SMILES	hERG current change (%, negative = inhibition) at 10uM [%]
Cc1ccc(C(=O)N/C(=C\c2ccc(-c3ccc([N+](=O)[O-])cc3)o2)C(=O)NC2CCS(=O)(=O)C2)cc1 (centres unmarked)	-28.2
COc1ccc(Cn2c(=S)[nH]c3cc(C(=O)NCCCN4CCOCC4)ccc3c2=O)cc1	24.1
COc1ccc(CC2(CO)CCN(Cc3ccc(OC(F)(F)F)cc3)CC2)cc1	-75.1
O=C(COC(=O)C1(c2ccc(F)cc2)CCCC1)NC1CC1	0.676
O=C(CNC(=O)c1ccco1)OCC(=O)c1ccc([N+](=O)[O-])cc1	11.9
CCC(C(=O)Nc1ccccc1)c1ccccc1 (centres unmarked)	7.86
COc1ccccc1NS(=O)(=O)c1ccc(O)c(NC(=S)NCC2CCCO2)c1 (centres unmarked)	7
Cc1ccc(Oc2ncnc(N)c2[N+](=O)[O-])cc1C	31.8
CSCCC(NC(=O)C1CCC(C)CC1)C(=O)O (centres unmarked)	16.6
Cc1ccc(C(C(=O)NCc2ccccc2)N(C(=O)c2csnn2)c2cccc3ccccc23)o1 (centres unmarked)	-13.2
CC(=O)c1ccc(NC(=O)CN(C)CC(=O)Nc2cccc(F)c2)cc1	-18.5
CCOC(=O)C1=C(C)NC(SCC(N)=O)=C(C#N)C1c1cccs1 (centres unmarked)	-13.2
COC(=O)N[C@H](CC(C)=O)c1cccc(C(F)(F)F)c1	19.5
COc1cc(NC(=S)NC(=O)c2ccccc2C)ccc1NC(=O)c1cccs1	-1.24
O=[N+]([O-])c1ccc(N2CCN(S(=O)(=O)c3ccc(Cl)c(Cl)c3)CC2)cc1NCCN1CCOCC1	3.04
COc1cccc(NC(=O)Cn2nc(Cc3cccnc3)c3ccccc3c2=O)c1	-34.6
CN(C)CCCN(C(=O)c1ccco1)c1nc2c(F)cc(F)cc2s1.Cl	-72.2
COc1ccc(S(=O)(=O)N(C)c2ccc(C(=O)NC3CC3)cc2)cc1	-12.6
CCc1cc(C(=O)c2ccc(OC)cc2)c(NC(=O)CN2CCCCC2)s1	5
C=CCn1c(=N)n(CC(=O)c2ccc(Br)cc2)c2ccccc21	-43.5
